Compound activity from PubChem BioAssay.
MITF act: increases MITF-driven TRPM1 promoter luciferase signal. SK-MEL-5 TRPM1-promoter luciferase, 24 h; % of positive control, neutral wells = 0. activation, % at 12.5 µM. hit rate 0.75% among 300,000;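 active means mean activation of at least 80% with every replicate also reaching 80%; inconclusive means mean reaches 80% but some replicate falls short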;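 further: 0% = neutral control wells and 100% = parthenolide positive control wells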
Wnt act: activators of Wnt/beta-catenin signaling | Wnt/beta-catenin reporter cell assay, activator, plate reader | activation, % at 9.35 µM | hit rate 1.2% among 300,000 | AID 743398; in the data active means activation above about 30%, passing the limit was not always enough; inconclusive means no clear call, values can overlap the other calls;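 further: 0% = neutral control wells and 100% = positive control wells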
MITF TRPM1 inh: inhibitors of MITF-driven TRPM1 promoter in melanoma cells; AID 488899; inhibition, % at 12.5 µM; SK-MEL-5 TRPM1 promoter luciferase, 24 h; hit rate 0.83% among 330,000;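 active means mean inhibition across replicates of 60% or more, whatever share of single replicates reaches that level; inconclusive means some that reach 60%, reason not given; inactive means mean inhibition across replicates below 60%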
C2C12 statin: suppression of simvastatin myotoxicity | C2C12 myotubes + simvastatin, ATP luminescence, 48 h; scaled: DMSO 0, geranylgeraniol control 100 | rescue of ATP level, % at 7.49 µM | hit rate 0.78% among 330,000;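 active means mean ATP rescue above about 67%, or every replicate alone reaching that limit, limit read from the data, passing the limit was not always enough; inconclusive means no clear call, values can overlap the other calls; inactive means mean under the limit and some replicate under it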;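 further: myotubes were challenged with 10 µM simvastatin during compound exposure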
LMP1 NFkB inh: inhibitors of Epstein-Barr LMP1-induced NF-kappaB reporter; LMP1-induced NF-kappaB luciferase reporter cells, luminescence; inhibition, % at 12.5 µM; hit rate 0.69% among 350,000; AID 504558; in the data active means inhibition above about 41%; inconclusive means no clear call, values can overlap the other calls;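 further: 0% = neutral control wells and 100% = reference inhibitor control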
esBAF inh: blocks esBAF chromatin remodeling in mouse ES cells. reporter increase, % at 12.5 µM. Bmi1-luciferase knock-in reporter, 24 h; 100% = twice the neutral-well signal. hit rate 2% among 350,000. AID 602393; in the data active means activation above about 40%; inconclusive means no clear call, values can overlap the other calls;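 further: 0% = median of the plate's neutral control wells and 100% = double that signal; a rise in the Bmi1 reporter signal indicates esBAF inhibition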
Numbers without * were called inactive. Only some compounds are listed: those with a hit (about 4% of all), similar ones and a draw of the others.

Screening Cc1ccnc(NC(=O)CCC2CCCCC2)c1 returned Wnt act 8.8, MITF TRPM1 inh -44.4, C2C12 statin 10.9, LMP1 NFkB inh -40.2 and esBAF inh 48.9*.
`O=C(NNC(=O)c1ccccc1O)c1cccc(Br)c1` gave Wnt act -0.5, MITF TRPM1 inh -30.6, C2C12 statin -1.0, LMP1 NFkB inh -4.8 and esBAF inh 45.7*.
Screening CN(C)c1ccc(CNc2nc(-c3ccccc3)nn2S(C)(=O)=O)cc1 returned MITF act 17.9, Wnt act 9.8, MITF TRPM1 inh -16.0, C2C12 statin 2.4, LMP1 NFkB inh -10.7 and esBAF inh 1.4.
`CC(=O)NC(c1cccs1)c1cc(F)c2cccnc2c1O` (stereo not drawn) gave MITF act -41.2, Wnt act 6.6, MITF TRPM1 inh 43.8, C2C12 statin -12.3, LMP1 NFkB inh 53.2* and esBAF inh -79.4.
For Cc1ccoc1C(=O)Nc1ccc(CC(=O)O)cc1 the results were Wnt act -0.2, MITF TRPM1 inh 58.2, C2C12 statin 3.0, LMP1 NFkB inh 44.3* and esBAF inh -59.6.
Cc1ccc(NCCC(=O)c2ccccc2)cc1Cl was read as MITF act 20.7, Wnt act 1.0, MITF TRPM1 inh -17.7, LMP1 NFkB inh -1.2 and esBAF inh 59.6*.
`CCOC(=O)N1CCc2c(sc3c2c(=O)n(Cc2ccccc2)c(=O)n3CC(=O)NCC2CCCO2)C1` (stereo not drawn) gave MITF act 5.6, Wnt act -2.5, MITF TRPM1 inh -4.2, C2C12 statin 41.0, LMP1 NFkB inh -7.8 and esBAF inh 2.8.
For CC(=O)c1ccc(NC(=O)CSc2nnc(Cc3cccn3C)n2-c2ccc(F)cc2)cc1 the results were MITF act -2.4, Wnt act -1.1, MITF TRPM1 inh 0.7, C2C12 statin 23.6, LMP1 NFkB inh -0.3 and esBAF inh 0.9.
`Cc1cnc(NC(=O)c2ccc3c(c2)OCCO3)s1` gave MITF act -80.9, Wnt act -23.2, MITF TRPM1 inh 81.7*, C2C12 statin -142.1, LMP1 NFkB inh 78.8* and esBAF inh -8.7.
`COc1ccccc1-c1coc2cc(O)cc(O)c2c1=O` gave MITF act 30.6, MITF TRPM1 inh -31.5, C2C12 statin -14.0, LMP1 NFkB inh 4.5 and esBAF inh 46.4*.
Cc1ccc(C(=O)OCC(=O)NCC2CCCO2)c(C)c1 (stereo not drawn) was read as MITF act 8.7, Wnt act 0.1, MITF TRPM1 inh -6.6 and LMP1 NFkB inh 0.6.
Screening Cc1ccc(S(=O)(=O)Nc2cccc3c2O[C@H](CN(C)C)[C@@H](C)CN([C@H](C)CO)C3=O)cc1 returned C2C12 statin -4.6 and esBAF inh 2.6.
For C=CCOc1ccc(/C(O)=C2/C(=O)C(=O)N(CCCn3ccnc3)C2c2ccco2)cc1 (stereo not drawn) the results were MITF act -9.4, Wnt act -1.9, MITF TRPM1 inh 8.9, C2C12 statin 20.0, LMP1 NFkB inh -6.1 and esBAF inh 6.3.
For Oc1c(C(Nc2nc3ccccc3s2)c2ccco2)ccc2cccnc12 (stereo not drawn) the results were MITF act -37.5, Wnt act 16.7, MITF TRPM1 inh 32.7, C2C12 statin inconclusive, LMP1 NFkB inh 61.2* and esBAF inh -3.4.
For Cc1onc(-c2ccccc2)c1C(=O)Nc1ncc([N+](=O)[O-])s1 the results were MITF act -2.8, Wnt act -10.1, MITF TRPM1 inh 3.4, C2C12 statin -445.8, LMP1 NFkB inh -1.2 and esBAF inh -13.9.
COc1cc(OC)cc(C(=O)Oc2ccc(/C=N/Nc3nc4ccccc4s3)cc2OC)c1 was read as MITF act 0.4, Wnt act 41.0*, MITF TRPM1 inh -2.4 and LMP1 NFkB inh -34.5.
`Cc1cc(C)c(C)c(S(=O)(=O)NCC(=O)N2CCCC2)c1C` gave MITF act -10.3, Wnt act -4.0, MITF TRPM1 inh 15.2, C2C12 statin 115.1*, LMP1 NFkB inh -2.8 and esBAF inh -2.8.
Clc1ccc(C2=Nc3cc(Cl)ccc3OC2)cc1 was read as MITF act 1.5, Wnt act 16.6, MITF TRPM1 inh -3.0 and LMP1 NFkB inh -4.7.
`CCN(Cc1ccccc1)C(c1ccc(C)cc1)c1nnnn1C(C)(C)C` (stereo not drawn) gave MITF act -3.2, MITF TRPM1 inh 5.2 and LMP1 NFkB inh -2.3.
COc1ccc(CCNC(=O)CSC(=O)c2ccccc2)cc1OC was read as MITF act 5.1, Wnt act -2.2, MITF TRPM1 inh -4.4 and LMP1 NFkB inh 43.2*.
Screening c1ccc(Cn2c(-c3cncs3)nc3ccccc32)cc1 returned MITF act 46.7, MITF TRPM1 inh -42.7, C2C12 statin -1.8, LMP1 NFkB inh -31.9 and esBAF inh 65.8*.
`COc1ccc(/C=N/N=C/c2ccc(OC)c(OC)c2)cc1OC` gave MITF TRPM1 inh -3.4, C2C12 statin 8.3, LMP1 NFkB inh 44.3* and esBAF inh -4.4.
For CCOC(=O)CC1=NS(=O)(=O)c2ccccc2N1 the results were Wnt act 4.1, MITF TRPM1 inh -1.7, LMP1 NFkB inh -17.0 and esBAF inh -9.4.
Screening Cc1ccc2oc(C(=O)N3CCN(c4cccc(C)n4)CC3)c(C)c2c1 returned MITF act 18.2, Wnt act 2.7, MITF TRPM1 inh -15.3, C2C12 statin -0.9, LMP1 NFkB inh -14.7 and esBAF inh 26.2.
Screening O=C(Nc1ccc([N+](=O)[O-])cc1)N1CCc2ccccc2C1 returned MITF act 20.2, Wnt act 13.2, MITF TRPM1 inh -21.3, C2C12 statin -16.6, LMP1 NFkB inh -15.4 and esBAF inh 50.8*.
Screening O=C(O)Cn1c(=O)c(-c2ccccc2)nc2ccccc21 returned Wnt act 1.5, MITF TRPM1 inh 11.7, C2C12 statin -18.5, LMP1 NFkB inh 0.7 and esBAF inh -4.0.
O=C1C(=O)N(CCN2CCOCC2)C(c2ccccn2)/C1=C(/O)c1ccc(F)cc1 (stereo not drawn) was read as MITF act -2.9, Wnt act 1.5, MITF TRPM1 inh 4.4 and LMP1 NFkB inh 0.6.
For CO[C@H](CN(C)Cc1cc(F)ccc1F)[C@H](C)CN(C(=O)Nc1ccc(C(F)(F)F)cc1)[C@@H](C)CO the results were C2C12 statin -17.1 and esBAF inh 3.4.
CC(C)CCN1C(=O)c2ccc(-c3nc4ccccc4c(=O)o3)cc2C1=O was read as MITF act -1.5, MITF TRPM1 inh 2.2, C2C12 statin -3.9, LMP1 NFkB inh -6.5 and esBAF inh 6.1.
Cc1cccc(C)c1Nc1nc2ccccc2o1 was read as MITF act -6.5, Wnt act -3.9, MITF TRPM1 inh 5.0, C2C12 statin -20.8, LMP1 NFkB inh 64.3* and esBAF inh -1.9.
